# Results as given in PubChem BioAssay (NCI).
# This is part of a sample that, as a whole, favours compounds with a hit. Of some 79,000 tested, about 15% had one in any assay. Values without a mark were called inactive. Calls of active or inactive are those of the source. No stated cut-off is given here; in the data, active means growth inhibition above about 70%; inactive means the rest.
# What was measured:
# [1] = NCI Yeast Anticancer Drug Screen. Data for the rad50 strain (AID 155);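 further: 0% = growth of vehicle-only cultures of the same strain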; settings: S. cerevisiae rad50 strain growth inhibition, hits give high values
# Outline: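 Vehicle-treated cultures provide the reference for the growth inhibition reported for compound-exposed, repair-deficient yeast.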
# [2] = NCI Yeast Anticancer Drug Screen. Data for the mec2-1 strain (AID 157); settings: S. cerevisiae mec2-1 strain, hits give high values
# Outline: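 Yeast mec2-1 mutant treated with compound. Readout: growth inhibition vs vehicle controls.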
# [3] = NCI Yeast Anticancer Drug Screen. Data for the sgs1 mgt1 strain (AID 161);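 further: 0% = growth of cultures given vehicle only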; settings: S. cerevisiae sgs1 mgt1 strain, hits give high values
# Outline: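 Genetically altered yeast, compound exposure, growth inhibition relative to vehicle.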
# [4] = NCI Yeast Anticancer Drug Screen. Data for the cln2 rad14 strain (AID 165);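 further: 0% = growth equal to vehicle treated cultures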; settings: S. cerevisiae cln2 rad14 strain, hits give high values
# Outline: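 cln2 rad14 yeast strain; compound exposure; growth inhibition read vs vehicle controls.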
# [5] = NCI Yeast Anticancer Drug Screen. Data for the bub3 strain (AID 167); settings: S. cerevisiae bub3 mutant strain, hits give high values
# Outline: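 Mutant yeast screening strain plus compound; vehicle-treated cultures serve as the 0% inhibition reference.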
# [6] = NCI Yeast Anticancer Drug Screen. Data for the mlh1 rad18 strain (AID 175); settings: S. cerevisiae mlh1 rad18 strain growth inhibition, hits give high values
# Outline: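 Yeast w/ defined DNA-repair lesions; compound exposure; growth vs vehicle controls → % inhibition.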
# [7] = at 5.0 µM (retest, dose inferred, filed as 0.5)
# [8] = at 50.0 µM (retest, dose inferred, filed as 5.0)
SMILES,"growth inhibition [1, 7] [%]","growth inhibition [1, 8]",growth inhibition ([1]; at 50.0 µM),"growth inhibition [2, 7] [%]","growth inhibition [2, 8]",growth inhibition ([2]; at 50.0 µM),"growth inhibition [3, 7]","growth inhibition [3, 8]",growth inhibition ([3]; at 50.0 µM),"growth inhibition [4, 7]","growth inhibition [4, 8]",growth inhibition ([4]; at 50.0 µM),"growth inhibition [5, 7]","growth inhibition [5, 8]",growth inhibition ([5]; at 50.0 µM),"growth inhibition [6, 7]","growth inhibition [6, 8]",growth inhibition ([6]; at 50.0 µM)
CC1(C)OC2C(COC(c3ccccc3)(c3ccccc3)c3ccccc3)OC(n3cnc4c(=O)[nH]cnc43)C2O1 (configuration not stated),43,97% (active),69%,62,99% (active),62%,24%,99% (active),56.5%,19%,97% (active),50.9%,30%,98% (active),49.9%,84% (active),98% (active),61.9%
CCCCCCCCCCSCCO,30,88% (active),92.7% (active),51,92% (active),94% (active),99% (active),93% (active),93.5% (active),78% (active),99% (active),92.3% (active),100% (active),97% (active),92.5% (active),42%,97% (active),92.7% (active)
CCCCN(CCCC)CC(O)c1cccc2c(Cl)cccc12 (configuration not stated),15,54%,86.5% (active),8,75% (active),71.7% (active),13%,93% (active),88.5% (active),8%,57%,89.7% (active),13%,82% (active),94.8% (active),24%,88% (active),70.5% (active)
CCCCCCCCCCCCCCCCCC[n+]1ccc(C(C)CC)cc1 (configuration not stated),1,96% (active),99.3% (active),12,98% (active),99.6% (active),18%,97% (active),99.2% (active),16%,87% (active),99.1% (active),29%,96% (active),99.2% (active),6%,97% (active),99.2% (active)
O=C(c1ccc([N+](=O)[O-])cc1)c1[nH]c2ccccc2c(=O)c1-c1ccccc1,-2,96% (active),98% (active),14,99% (active),99% (active),0%,99% (active),98.6% (active),-3%,95% (active),98.6% (active),-2%,98% (active),98.7% (active),25%,99% (active),99% (active)
CCC[C@H]1[C@H](CCC)[C@@]2(OC(=O)C3=C2CCC=C3)[C@]12OC(=O)C1=C2CCC=C1,-2,98% (active),87.8% (active),2,99% (active),87.4% (active),3%,98% (active),92% (active),-7%,99% (active),91.7% (active),2%,98% (active),89% (active),1%,98% (active),89.8% (active)
CN(c1ccccc1)c1c2c(oc(=O)c1Cl)-c1ccccc1SC2,16,45%,86% (active),12,8%,46.2%,13%,40%,62.4%,7%,32%,10.9%,0%,85% (active),93.5% (active),7%,96% (active),55%
CCOC(=O)/C(=C/c1ccc(Cl)cc1)N(CC)CC,16,15%,64.3%,-21,20%,55.2%,2%,18%,54.3%,43%,58%,76.2% (active),9%,36%,64.8%,-13%,-2%,53.1%
O=C1C(N=Nc2ccccc2)=C(O)C2C3C=CC(C3)C12 (configuration not stated),2,98% (active),98.8% (active),0,98% (active),98.5% (active),2%,95% (active),95% (active),1%,98% (active),99.3% (active),1%,98% (active),98.2% (active),17%,98% (active),98.8% (active)
COc1ccc(/C=C(/C#N)c2ccccc2)cc1,8,-2%,67.1%,9,27%,19.6%,9%,2%,81.5% (active),1%,4%,16.4%,10%,55%,73.5% (active),5%,19%,69%
CCc1[nH]c2ccccc2c1N1C(=O)CC2(CCN(Cc3ccccc3)CC2)CC1=O,-4,1%,32.1%,1,25%,6.25%,-75%,23%,32.4%,-1%,2%,3.7%,-6%,8%,35.5%,-6%,10%,19.7%
COc1ccccc1NC(=O)/C(=C/n1c(=S)sc2ccccc21)C(C)=O,-19,14%,38.3%,-19,14%,48%,7%,20%,63.6%,11%,17%,64.2%,-9%,30%,29.5%,-14%,14%,47%
O=C(Nc1ncnc2c1ncn2C1CC(O)C(CO)O1)c1ccccc1 (configuration not stated),1,1%,-2.25%,-2,0%,-11.3%,-1%,1%,-0.05%,-6%,-2%,-23.9%,-2%,-1%,54.1%,-4%,4%,-17.8%
O=S(=O)(O)C(O)c1ccc2ccc3cccc4ccc1c2c34 (configuration not stated),12,95% (active),94.4% (active),-2,96% (active),95.3% (active),4%,92% (active),67.8%,-4%,84% (active),77.5% (active),-3%,94% (active),97.5% (active),3%,95% (active),97% (active)
O=C(CCl)OCC(=O)c1ccc(-c2ccccc2)cc1,9,97% (active),10.2%,5,97% (active),-1.9%,10%,99% (active),21.2%,28%,95% (active),10.2%,11%,98% (active),19.4%,16%,98% (active),32.4%
Nc1ncnc2c1ncn2CC(O)CN(CCO)CCO (configuration not stated) (tested in a mixture with another compound),-24,-1%,-5%,-10,-7%,-3.15%,-11%,-3%,-12.1%,-12%,4%,18.8%,7%,15%,2%,-15%,-17%,22.2%
CN(C)c1ccc(N=Nc2ccc3c4c(cccc24)-c2ccccc2-3)cc1,26,94% (active),96.5% (active),-4,96% (active),97.5% (active),3%,96% (active),97.4% (active),-1%,97% (active),95.8% (active),0%,95% (active),97% (active),-1%,95% (active),97% (active)
O=S(=O)(Nc1ccc(Cl)cc1)c1ccccc1,-3,50%,76.5% (active),-14,32%,46%,1%,80% (active),47.7%,-9%,81% (active),20.9%,-8%,56%,53.9%,-5%,63%,45.5%
FC(F)(F)c1ccccc1NC(=S)SCc1ccco1,1,52%,93.7% (active),1,32%,76.3% (active),1%,45%,87.7% (active),-4%,17%,52.1%,8%,33%,81.3% (active),-2%,57%,88.3% (active)
